Reference: PubChem BioAssay (Tox21)
Results filed as inconclusive are left out. Active and inactive are the calls of the source. Unless noted, the call rests on the fitted dose curve.

Columns and labels:
[1] = Nuclear factor erythroid 2-related factor 2/antioxidant responsive element (Nrf2/ARE) small molecule agonists: qHTS cell viability counter screen in human keratinocytes (AID 1919968; active means well fitted curve in the direction sought with a large enough effect in the repeat runs; an effect the other way counts as inactive or inconclusive; further: nearly all actives have a fitted effect of over 55% in size)
Outline: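 After a 5 h attachment period, ARE-reporter keratinocytes were dosed with compounds in DMSO and then cultured 23 h at 37 C. Cell viability came from CellTiter-Fluor signal read after a further 1 h.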

[2] = molecular target: Gonadotropin-releasing hormone receptor (Homo sapiens) (UniProt P30968); test: Human gonadotropin-releasing hormone receptor (GnRHR) small molecule agonists, calcium flux assay in GnRHR-HEK293 cells (AID 1920063); further: nearly all actives have a fitted effect of over 35% in size
Gonadotropin-releasing hormone receptor (Homo sapiens), sequence (P30968 whole entry, looked up): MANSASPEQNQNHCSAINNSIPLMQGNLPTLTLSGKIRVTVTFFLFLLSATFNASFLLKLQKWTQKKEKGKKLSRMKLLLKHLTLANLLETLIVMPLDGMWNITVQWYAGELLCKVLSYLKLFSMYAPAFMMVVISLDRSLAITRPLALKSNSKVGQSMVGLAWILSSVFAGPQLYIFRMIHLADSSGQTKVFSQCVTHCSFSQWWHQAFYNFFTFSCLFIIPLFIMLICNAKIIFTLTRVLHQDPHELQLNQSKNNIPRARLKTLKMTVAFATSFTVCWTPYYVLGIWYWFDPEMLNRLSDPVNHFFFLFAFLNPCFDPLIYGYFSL
Outline: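 We seeded human GnRHR-expressing HEK293 cells for 18 hours, loaded them with calcium dye for an hour at 37 C, added test compounds, and recorded fluorescence intensity kinetically for three minutes.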

[3] = molecular target: KiSS-1 receptor (Homo sapiens) (UniProt Q969F8); test: Human kisspeptin (KISS1R) small molecule agonists, calcium flux assay in KISS1R-HEK293 cells (AID 1920064; active means well fitted curve in the direction sought with a large enough effect in the repeat runs; an effect the other way counts as inactive or inconclusive)
KiSS-1 receptor (Homo sapiens), sequence (Q969F8 whole entry, looked up): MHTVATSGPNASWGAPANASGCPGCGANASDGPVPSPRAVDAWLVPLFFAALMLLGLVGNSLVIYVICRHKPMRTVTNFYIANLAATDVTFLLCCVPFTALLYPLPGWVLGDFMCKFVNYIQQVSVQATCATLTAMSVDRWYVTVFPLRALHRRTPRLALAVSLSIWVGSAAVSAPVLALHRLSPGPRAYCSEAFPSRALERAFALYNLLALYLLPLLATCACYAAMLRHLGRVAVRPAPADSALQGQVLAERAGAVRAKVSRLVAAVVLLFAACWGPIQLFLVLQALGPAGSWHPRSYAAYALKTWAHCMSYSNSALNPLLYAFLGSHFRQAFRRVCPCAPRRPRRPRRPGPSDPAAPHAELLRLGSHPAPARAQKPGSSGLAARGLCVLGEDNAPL
Outline: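 Kinetic calcium assay, 1 s sampling over 3 min at Ex/Em 480/540, in HEK293 cells engineered with human KISS1R; compounds delivered in DMSO after 1 h dye loading.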

[4] = G protein-coupled receptor (GPCR) small molecule agonists, calcium flux assay: HEK293 wild type cell line counter screen (AID 1920065)
Outline: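 Calcium-sensitive dye, loaded 1 h at 37 C into cells cultured 18 h, reports compound-evoked calcium release as fluorescence (Ex/Em 480/540), measured over 3 min. Agonist mode; 15-point titrations, triplicate.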

[5] = p53 small molecule agonists, cell-based qHTS assay with rat liver microsomes (AID 1963578)
Outline: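 Fluorescence from a beta-lactamase reporter under a p53 response element was measured after cells had been incubated 16 h at 37 C with test compound and rat liver microsomes plus NADPH (0.5 mg/mL final each).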

[6] = p53 small molecule agonists, cell-based qHTS assay with rat liver microsomes: qHTS cell viability counter screen (AID 1963580); further: nearly all actives have a fitted effect of over 45% in size
Outline: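 p53RE-bla HCT-116 cells were exposed 16 h at 37 C to compounds with rat liver microsomes (0.5 mg/mL) and NADPH (0.5 mg/mL). Viability was measured in the same wells as ATP content by CellTiter-Glo luminescence.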

[7] = p53 small molecule agonists, cell-based qHTS assay: qHTS cell viability counter screen (AID 1963581); further: nearly all actives have a fitted effect of over 45% in size
Outline: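 Following 5 h attachment, HCT-116 p53RE-bla cells took up compound for 16 h at 37 C; the reporter was read with B/G FRET substrate (2 h RT), and viability then via CellTiter-Glo ATP luminescence.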

[8] = cAMP Responsive Elements (CRE) small molecule agonists, cell-based qHTS assay (AID 1963590)
Outline: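 A CRE-responsive beta-lactamase reporter in HEK 293T cells was used. Treatment ran 3 h at 37 C; detection used LiveBLAzer B/G FRET substrate for 2 h at room temperature.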

[9] = cAMP Responsive Elements (CRE) small molecule antagonists, cell-based qHTS assay (AID 1963591; active means well fitted inhibition curve with a large enough effect in the signal ratio in the repeat runs, not every such curve was filed as active; the % refers to the signal ratio)
Outline: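 HEK293T cells carrying a CRE-driven beta-lactamase reporter receive compound and NKH477 (0.25 uM final) for 3 h. Fluorescence from LiveBLAzer B/G FRET substrate is read after 2 h at room temperature.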

[10] = molecular target: Beta-2 adrenergic receptor (Homo sapiens) (UniProt P07550); test: Adrenergic beta2 receptor (ADRB2) small molecule antagonists, cell-based qHTS assay (AID 1963592); further: series mostly up to about 92 µM; nearly all actives have a fitted effect of over 50% in size
Beta-2 adrenergic receptor (Homo sapiens), sequence (P07550 whole entry, looked up): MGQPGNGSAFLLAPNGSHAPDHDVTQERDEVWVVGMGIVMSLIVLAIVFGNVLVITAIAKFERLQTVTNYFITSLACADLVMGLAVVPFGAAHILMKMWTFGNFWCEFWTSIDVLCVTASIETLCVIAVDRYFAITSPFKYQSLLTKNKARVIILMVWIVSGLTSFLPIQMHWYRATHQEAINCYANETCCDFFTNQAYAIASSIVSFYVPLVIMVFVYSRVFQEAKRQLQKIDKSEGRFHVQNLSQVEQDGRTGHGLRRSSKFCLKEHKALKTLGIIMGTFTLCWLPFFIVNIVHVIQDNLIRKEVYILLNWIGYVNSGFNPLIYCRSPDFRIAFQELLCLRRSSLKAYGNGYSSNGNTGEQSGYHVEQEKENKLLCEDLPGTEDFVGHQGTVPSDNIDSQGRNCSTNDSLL
Outline: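 Cells (CHO, stable ADRB2 overexpression) incubated 18-20hr at 37C; compounds added from DMSO; agonist mix (1nM isoproterenol, 100uM IBMX, 25uM Ro-20-1724) added; 0.5hr RT; d2-cAMP and anti-cAMP-cryptate added; 1hr RT; 665/615 nm read.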

[11] = p53 small molecule agonists, cell-based qHTS assay with human liver microsomes: qHTS cell viability counter screen (AID 1963579); further: nearly all actives have a fitted effect of over 45% in size
Outline: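 Seed p53RE-bla cells at 4,000 per well; incubate 5 h at 37 C; add compound, human liver microsomes and NADPH; incubate 16 h at 37 C; add CellTiter-Glo; after 30 min at room temperature, read luminescence.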

[12] = molecular target: 5-hydroxytryptamine receptor 2A (Homo sapiens) (UniProt P28223); test: 5-hydroxytryptamine receptor 2A (HTR2A) small molecule antagonists, cell-based qHTS assay (AID 1963586); further: nearly all actives have a fitted effect of over 45% in size
5-hydroxytryptamine receptor 2A (Homo sapiens), sequence (P28223 whole entry, looked up): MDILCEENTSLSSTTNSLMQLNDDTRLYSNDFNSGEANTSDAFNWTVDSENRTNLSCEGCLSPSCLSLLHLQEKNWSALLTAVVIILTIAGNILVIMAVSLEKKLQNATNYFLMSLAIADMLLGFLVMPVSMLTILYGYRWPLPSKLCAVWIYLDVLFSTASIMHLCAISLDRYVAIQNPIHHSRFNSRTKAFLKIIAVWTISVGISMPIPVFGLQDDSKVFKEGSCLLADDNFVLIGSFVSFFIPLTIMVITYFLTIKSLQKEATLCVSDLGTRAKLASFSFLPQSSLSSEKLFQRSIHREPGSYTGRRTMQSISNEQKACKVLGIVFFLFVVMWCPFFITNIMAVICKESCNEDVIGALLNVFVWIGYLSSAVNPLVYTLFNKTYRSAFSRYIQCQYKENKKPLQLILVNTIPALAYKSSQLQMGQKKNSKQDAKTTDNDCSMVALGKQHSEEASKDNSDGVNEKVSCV
Outline: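 Antagonist-mode intracellular calcium assay: DOI (4 nM) added after 5 min compound pre-incubation at room temperature to dye-loaded HTR2A-CHO cells. Fluorescence followed for 3 min, sampled every second.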

[13] = molecular target: 5-hydroxytryptamine receptor 2A (Homo sapiens) (UniProt P28223); test: 5-hydroxytryptamine receptor 2A (HTR2A) small molecule agonists, cell-based qHTS assay (AID 1963587); further: nearly all actives have a fitted effect of over 30% in size
Outline: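 CHO cells stably expressing human HTR2A, plated 18 h, loaded with calcium dye 1 h at 37 C. Agonist mode: compounds added and intracellular calcium fluorescence recorded kinetically for 2 min at 1 sec intervals.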

[14] = molecular target: Muscarinic acetylcholine receptor M1 (Homo sapiens) (UniProt P11229); test: Cholinergic receptor muscarinic 1 (CHRM1) small molecule antagonists, cell-based qHTS assay (AID 1963588); further: nearly all actives have a fitted effect of over 40% in size
Muscarinic acetylcholine receptor M1 (Homo sapiens), sequence (P11229 whole entry, looked up): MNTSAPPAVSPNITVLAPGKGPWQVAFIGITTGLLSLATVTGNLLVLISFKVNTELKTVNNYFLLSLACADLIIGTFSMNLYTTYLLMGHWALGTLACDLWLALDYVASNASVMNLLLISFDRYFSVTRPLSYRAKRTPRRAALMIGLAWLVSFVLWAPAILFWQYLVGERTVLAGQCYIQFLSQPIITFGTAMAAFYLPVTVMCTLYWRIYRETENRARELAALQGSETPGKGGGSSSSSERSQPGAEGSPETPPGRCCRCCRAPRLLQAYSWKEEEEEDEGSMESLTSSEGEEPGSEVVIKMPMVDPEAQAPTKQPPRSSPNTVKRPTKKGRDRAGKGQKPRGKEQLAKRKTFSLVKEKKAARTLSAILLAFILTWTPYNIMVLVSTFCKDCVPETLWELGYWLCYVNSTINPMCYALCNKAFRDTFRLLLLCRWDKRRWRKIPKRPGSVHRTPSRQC
Outline: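 CHRM1-CHO calcium-flux assay, antagonist mode. Cells were seeded 18 h, dye-loaded 1 h at 37 C and given compound for 5 min at RT, then acetylcholine was added at 50nM. FDSS fluorescence was read 3 min; 15 concentrations, three runs.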

[15] = molecular target: Muscarinic acetylcholine receptor M1 (Homo sapiens) (UniProt P11229); test: Cholinergic receptor muscarinic 1 (CHRM1) small molecule agonists, cell-based qHTS assay (AID 1963589); further: nearly all actives have a fitted effect of over 35% in size
Outline: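 Measures agonist-induced intracellular calcium rise. Stable human CHRM1 CHO line, 1 h dye load at 37 C, compounds from DMSO, kinetic fluorescence read.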

[16] = molecular target: Beta-2 adrenergic receptor (Homo sapiens) (UniProt P07550); test: Adrenergic beta2 receptor (ADRB2) small molecule agonists, cell-based qHTS assay (AID 1963593);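 further: CHO cells stably overexpressing human ADRB2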
Outline: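 CHO cells stably over-expressing ADRB2 were plated overnight at 37C, then dosed with compounds plus a stimulation mix containing 100uM IBMX and 25uM Ro-20-1724 for 0.5hr at room temperature. cAMP was measured by HTRF competition, 1hr.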

[17] = molecular target: D(2) dopamine receptor (Homo sapiens) (UniProt P14416); test: Dopamine D2 receptor (DRD2) small molecule agonists, cell-based qHTS assay (AID 1963594); further: nearly all actives have a fitted effect of over 35% in size
D(2) dopamine receptor (Homo sapiens), sequence (P14416 whole entry, looked up): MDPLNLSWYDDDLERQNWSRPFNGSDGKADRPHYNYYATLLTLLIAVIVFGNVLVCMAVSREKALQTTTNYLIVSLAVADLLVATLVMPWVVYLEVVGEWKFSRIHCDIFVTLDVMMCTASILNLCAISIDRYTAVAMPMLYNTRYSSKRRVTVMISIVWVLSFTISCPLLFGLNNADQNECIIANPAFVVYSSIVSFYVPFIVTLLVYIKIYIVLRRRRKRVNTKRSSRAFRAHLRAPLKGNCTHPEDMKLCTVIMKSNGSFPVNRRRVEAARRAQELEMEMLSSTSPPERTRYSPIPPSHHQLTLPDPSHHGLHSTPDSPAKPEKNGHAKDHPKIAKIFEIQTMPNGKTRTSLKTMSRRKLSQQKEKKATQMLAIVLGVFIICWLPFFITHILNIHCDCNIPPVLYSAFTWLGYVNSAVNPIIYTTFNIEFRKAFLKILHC
Outline: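 HEK293 cells stably expressing human DRD2, pre-treated with PDE inhibitor Ro20-1724 (0.1 mM final) and compound 10 min at room temperature, then stimulated with NKH477 (200nM […]) for 30 min. cAMP read by HTRF (665/620 nm).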

[18] = molecular target: D(2) dopamine receptor (Homo sapiens) (UniProt P14416); test: Dopamine D2 receptor (DRD2) small molecule antagonists, cell-based qHTS assay (AID 1963595; active means well fitted inhibition curve with a large enough effect in the signal ratio in the repeat runs, with a control signal flat; the % refers to the signal ratio)
Outline: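 Stable D2 receptor HEK293 line, 24 h after seeding. Compound preincubated 10 min, then quinpirole (12 nM) with forskolin analogue NKH477 (200 nM), 30 min, room temperature. Detection by time-resolved FRET of cAMP.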

[19] = p53 small molecule agonists, cell-based qHTS assay (AID 1963582; active means well fitted activation curve with a large enough effect in the signal ratio in the repeat runs, not every such curve was filed as active; the % refers to the signal ratio)
Outline: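 In this cell-based concentration-response screen, a p53 response element drives beta-lactamase; cells received DMSO-borne compounds after 5 h culture and were incubated a further 16 h before FRET substrate development.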
On the % scale 0 is the no-effect control and ±100 the full control effect.

O=C(N[C@H](CO)[C@H](O)c1ccc([N+](=O)[O-])cc1)C(Cl)Cl
inactive: Potency [1] | Potency [2] | Potency [3] | Potency [4] | Potency [5] | Potency [6] | Potency [7] | Potency [8] | Potency [9] | Potency [10]

CC(C)(C)C(O)/C=C/c1ccc2c(c1)OCO2 (centres undefined)
inactive: Potency [1] | Potency [2] | Potency [3] | Potency [4] | Potency [11] | Potency [6] | Potency [7] | Potency [12] | Potency [13] | Potency [14] | Potency [15] | Potency [8] | Potency [9] | Potency [10] | Potency [16] | Potency [17] | Potency [18]

O=C(O)CN1C(=O)c2cccc3cccc(c23)C1=O
inactive: Potency [1] | Potency [2] | Potency [3] | Potency [4] | Potency [5] | Potency [11] | Potency [6] | Potency [19] | Potency [12] | Potency [13] | Potency [14] | Potency [15] | Potency [9] | Potency [10] | Potency [17]

NC[C@H]1O[C@H](O[C@H]2[C@H](O)[C@@H](O[C@H]3O[C@H](CO)[C@@H](O)[C@H](N)[C@H]3O)[C@H](N)C[C@@H]2N)[C@H](O)[C@@H](O)[C@@H]1O
inactive: activity change, negative = cytotoxicity [1] 2.11% [at 8.39 µM] | activity change [2] -0.795% [at 5.22 µM, active compounds read high] | activation [3] 3.49% [at 6.97 µM] | activation [4] -1.23% [at 5.23 µM] | activation [5] 6.15% [at 5.99 µM] | activity change, negative = cytotoxicity [11] 4.31% [at 5.99 µM] | activity change, negative = cytotoxicity [6] 3.51% [at 5.99 µM] | activity change, negative = cytotoxicity [7] 2.96% [at 5.99 µM] | activity change, negative = inhibition [9] -1.06% [at 8.39 µM] | activity change, negative = inhibition [10] 0.292% [at 8.39 µM] | activation [17] 0% [at 8.39 µM] | activity change, negative = inhibition [18] -3.37% [at 8.38 µM]

c1ccc(B(c2ccccc2)c2ccccc2)cc1
inactive: Potency [1] | Potency [2] | Potency [3] | Potency [4] | Potency [5] | Potency [11] | Potency [6] | Potency [7] | Potency [19] | Potency [12] | Potency [13] | Potency [15] | Potency [17] | Potency [18]

CCCCCCCCCCl
inactive: Potency [1] | Potency [2] | Potency [3] | Potency [4] | Potency [11] | Potency [6] | Potency [7] | Potency [12] | Potency [13] | Potency [14] | Potency [15] | Potency [8] | Potency [9] | Potency [10] | Potency [17] | Potency [18]

Cc1c(-c2ccccc2)oc2c(C(=O)OCCN3CCCCC3)cccc2c1=O
inactive: Potency [1] | Potency [2] | Potency [3] | Potency [4] | Potency [5] | Potency [11] | Potency [6] | Potency [7] | Potency [9] | Potency [10] | Potency [16] | Potency [17]

CCCc1ccc(OCC(=O)N2CCN(C(=O)COc3ccc(CCC)cc3OC)CC2)c(OC)c1
inactive: Potency [1] | Potency [2] | Potency [3] | Potency [4] | Potency [11] | Potency [6] | Potency [7] | Potency [19] | Potency [12] | Potency [13] | Potency [14] | Potency [15] | Potency [9] | Potency [10] | Potency [17] | Potency [18]

CC1=C(C(=O)O)N2C(=O)[C@@H](NC(=O)[C@H](N)C3=CCC=CC3)[C@H]2SC1
inactive: Potency [1] | Potency [2] | Potency [3] | Potency [4] | Potency [11] | Potency [6] | Potency [7] | Potency [12] | Potency [13] | Potency [14] | Potency [15] | Potency [8] | Potency [9] | Potency [10] | Potency [16] | Potency [17] | Potency [18]
